Here are results for 38 compounds from the supplement of paper PMC9694430.

“And” between values parts separate entries of the source, which are not always exact repeats. Equal values may be shown once. Where a name gives a salt, the structure may show the parent alone.

The subject of the first assay is LOC_OS05G28520-cb001. Nature of the assay: thermal shift delta Tm vs DMSO control; higher = stronger stabilization (binding). The settings on record: 12.5 µM; protein concentration 2 µM. Summed up:
(§1)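 Compounds dissolved in DMSO were added to purified rice kinase domain constructs, which had been expressed in E. coli, for differential scanning fluorimetry. Each well held 19.5 μl of 2 μM kinase in 100 mM potassium phosphate pH 7.5, 150 mM NaCl, 10% glycerol and 5 × SYPRO Orange. Fluorescence was followed from 25°C to 95°C at a rate of 0.05°C/s. Shifts in Boltzmann-fitted melting temperature are triplicate means relative to DMSO-only protein.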
As to `c1cncc(CN2CCC(n3ncc4c(N5CCOCC5)nc(-c5ccc6[nH]ccc6c5)nc43)CC2)c1`, the “thermal shift delta Tm” value stood at 0.6 °C.
On to `CCCS(=O)(=O)Nc1ccc(F)c(C(=O)c2c[nH]c3ncc(Cl)cc23)c1F`, for which the “thermal shift delta Tm” value turned out to be 1.71 °C.
Turning to `COC(=O)N[C@@H](C)CNc1nccc(-c2cn(C(C)C)nc2-c2cc(Cl)cc(NS(C)(=O)=O)c2F)n1` [Encorafenib (LGX818)], the “thermal shift delta Tm” value turned out to be 0.85 °C.
The same measure, in the same setting: the same measure for `O=C1c2c(O)cc(O)cc2OC(c2ccc(O)c(O)c2)C1O` (stereo unspecified) [Taxifolin (Dihydroquercetin)]: 0.61 °C; for `CCCCCCCCCCCCc1ccc(S(=O)(=O)Nc2nncs2)cc1`: 0.11 °C; for `COc1cc2c(c(OC)c1OC)-c1c(cc3c(c1OC)OCO3)CC(C)C(C)C2` (stereo unspecified) [Schisandrin B (Sch B)]: 0.63 °C.
The same measure, in the same setting: with `CS(=O)(=O)c1ccc(-c2cnc(N)c(C(=O)Nc3ccccc3)n2)cc1` the figure was 0.25 °C; with `CC1Oc2cc(cnc2N)-c2c(nn(C)c2C#N)CN(C)C(=O)c2ccc(F)cc21` (stereo unspecified), 0.23 °C; with `Cc1ccc2nc(NCCN)c3ncc(C)n3c2c1`, 0.44 °C.
For the compound `C[C@@H](N)c1ccc(C(=O)Nc2ccnc3[nH]ccc23)cc1`, the “thermal shift delta Tm” value is 0.67 °C.
On to `CCn1c(N)c(C(=O)NC)c(=O)c2ccc(C#CC(C)(O)COC)nc21` (stereo unspecified), for which the “thermal shift delta Tm” value worked out at 0.37 °C.
On the same count and under the same terms, the same measure for `COC(=O)[C@]12CCC(C)(C)C[C@H]1[C@H]1C(=O)C=C3[C@@]4(C)C=C(C#N)C(=O)C(C)(C)[C@@H]4CC[C@@]3(C)[C@]1(C)CC2` [Bardoxolone Methyl]: -4.77 °C; for `COc1cc(Nc2ncc(F)c(Nc3ccc4c(n3)N(COP(=O)(O)O)C(=O)C(C)(C)O4)n2)cc(OC)c1OC` [R788 (Fostamatinib) Disodium]: 0.86 °C; for `CC#CC(=O)Nc1ccc2ncnc(Nc3cccc(Br)c3)c2c1`: 0.85 °C.
The same measure, in the same setting: the same measure for `Cc1c(C(=O)N2CCOc3ccc(-c4ccc(N)nc4)cc3C2)ccc(S(C)(=O)=O)c1F`: 0.33 °C.
The same measure, in the same setting: with `COc1ccc(-c2ccc3c(N4CCOCC4)nc(N4C[C@@H](C)O[C@@H](C)C4)nc3n2)cc1CO` the figure was 0 °C; with `O=C(Nc1cnn2ccc(N3CCC[C@@H]3c3cc(F)ccc3F)nc12)N1CC[C@H](O)C1` [Larotrectinib (LOXO-101) sulfate], 0.01 °C; with `O=C(NCCCNc1nc(Nc2cccc(NC(=O)N3CCCC3)c2)ncc1I)c1cccs1`, 0.99 °C.
Consider `Nc1cccc(-c2cc3c(Oc4cccc(O)c4)ncnc3[nH]2)c1`, for which the “thermal shift delta Tm” value came to 0.57 °C.
On the same count and under the same terms, the same measure for `CC(C)(C)NC(=O)c1cncn1C1CCN(c2ccc(-c3nnc(C(F)(F)F)o3)cn2)CC1`: -0.42 °C; for `Nc1nc2cc(-c3ccc4ncc(C(=O)N5CCOCC5)n4c3)ccc2o1` [Serabelisib (INK-1117,MLN-1117,TAK-117)]: 0.55 °C; for `COCCOc1ccc2c(c1)ncn2-c1ccc2cccc(N3CCC(N)CC3)c2n1`: -0.07 °C.
Turning to `CC(C)CCN1c2nc(Nc3cc(F)c(O)c(F)c3)ncc2N(C)C(=O)C1C` (stereo unspecified), the “thermal shift delta Tm” value was found to be 1 °C.
On the same count and under the same terms, with `O=c1cc(-c2cccc3c2Sc2ccccc2S3)oc(N2CCOCC2)c1` the figure was 0.74 °C; with `N=C(N)NC(=N)NCCc1ccccc1` [Phenformin HCl], 0.39 °C.
The same measure, in the same setting: with `CC(C)=CC[C@@H](O)C1=CC(=O)c2c(O)ccc(O)c2C1=O` [Shikonin] the figure was 1.58 °C.
Still for that read-out and setting: the same measure for `CCN(CC)CCNC(=O)c1c(C)[nH]c(/C=C2\C(=O)Nc3ccc(F)cc32)c1C` [Sunitinib]: 2.16 °C; for `Nc1ncnc2c1c(-c1cnc3[nH]ccc3c1)nn2C1CCCC1`: 0.54 °C; for `CC(=O)Nc1cccc(-n2c(=O)n(C3CC3)c(=O)c3c(Nc4ccc(I)cc4F)n(C)c(=O)c(C)c32)c1`: 0.48 °C.
Consider `O=C(NC[C@H](O)CO)c1ccncc1Nc1ccc(I)cc1F`, for which the “thermal shift delta Tm” value is -0.04 °C.
On to `COc1cc2ncnc(Oc3ccc(CC(=O)Nc4cnn(C(C)C)c4)cc3)c2cc1OC`, for which the “thermal shift delta Tm” value came to 0.43 °C.
Consider `Nc1cccc(S(=O)(=O)N2CCCN(S(=O)(=O)c3ccc4c(c3)OCCO4)CC2)c1`, for which the “thermal shift delta Tm” value is 0.74 °C.
On the same count and under the same terms, the same measure for `CCN1CCN(Cc2ccc(C(=O)Nc3ccc(C)c(Oc4ccc5c(c4)CC(=O)N5)c3)cc2C(F)(F)F)CC1`: 0.4 °C; for `C=CC(=O)Nc1ccc2ncnc(Nc3ccc(OCc4cccc(F)c4)c(Cl)c3)c2c1`: 1.71 °C.
On the same count and under the same terms, with `Nc1ccc(-c2ccc3ncc4ccc(=O)n(-c5cccc(C(F)(F)F)c5)c4c3c2)cn1` [Torin 2] the figure was 0.76 °C.
With `C[C@@H]1CCN(C(=O)CC#N)C[C@@H]1N(C)c1ncnc2[nH]ccc12`, the “thermal shift delta Tm” value is 0.03 °C and 0.86 °C.
Regarding `CN1CCCN(C(=O)c2cccc(-c3ccc(/C=C4/C(=O)Nc5ccc(Cl)cc54)o3)c2)CC1`, the “thermal shift delta Tm” value worked out at 1.14 °C.
On to `C[C@@H](Oc1cc(-c2cnn(C3CCNCC3)c2)cnc1N)c1c(Cl)ccc(F)c1Cl`, for which the “thermal shift delta Tm” value worked out at 0.26 °C.

The subject of the next assay is LOC_OS05G30820-cb001. The description is as above. The settings on record: 12.5 µM; protein concentration 2 µM. Summed up: as §1
Regarding `c1cncc(CN2CCC(n3ncc4c(N5CCOCC5)nc(-c5ccc6[nH]ccc6c5)nc43)CC2)c1`, the “thermal shift delta Tm” value was 0.62 °C.
Take `CCCS(=O)(=O)Nc1ccc(F)c(C(=O)c2c[nH]c3ncc(Cl)cc23)c1F`: the “thermal shift delta Tm” value is 0.75 °C.
Still for that read-out and setting: with `COC(=O)N[C@@H](C)CNc1nccc(-c2cn(C(C)C)nc2-c2cc(Cl)cc(NS(C)(=O)=O)c2F)n1` [Encorafenib (LGX818)] the figure was 0.58 °C; with `O=C1c2c(O)cc(O)cc2OC(c2ccc(O)c(O)c2)C1O` (stereo unspecified) [Taxifolin (Dihydroquercetin)], 0.75 °C.
The same measure, in the same setting: the same measure for `CCCCCCCCCCCCc1ccc(S(=O)(=O)Nc2nncs2)cc1`: 0.45 °C; for `COc1cc2c(c(OC)c1OC)-c1c(cc3c(c1OC)OCO3)CC(C)C(C)C2` (stereo unspecified) [Schisandrin B (Sch B)]: 0.52 °C; for `CS(=O)(=O)c1ccc(-c2cnc(N)c(C(=O)Nc3ccccc3)n2)cc1`: 0.57 °C.
The same measure, in the same setting: the same measure for `CC1Oc2cc(cnc2N)-c2c(nn(C)c2C#N)CN(C)C(=O)c2ccc(F)cc21` (stereo unspecified): 0.66 °C; for `Cc1ccc2nc(NCCN)c3ncc(C)n3c2c1`: 0.61 °C.
Consider `C[C@@H](N)c1ccc(C(=O)Nc2ccnc3[nH]ccc23)cc1`, for which the “thermal shift delta Tm” value turned out to be 0.3 °C.
On the same count and under the same terms, the same measure for `CCn1c(N)c(C(=O)NC)c(=O)c2ccc(C#CC(C)(O)COC)nc21` (stereo unspecified): 0.73 °C; for `COC(=O)[C@]12CCC(C)(C)C[C@H]1[C@H]1C(=O)C=C3[C@@]4(C)C=C(C#N)C(=O)C(C)(C)[C@@H]4CC[C@@]3(C)[C@]1(C)CC2` [Bardoxolone Methyl]: 0.07 °C; for `COc1cc(Nc2ncc(F)c(Nc3ccc4c(n3)N(COP(=O)(O)O)C(=O)C(C)(C)O4)n2)cc(OC)c1OC` [R788 (Fostamatinib) Disodium]: 1.5 °C.
Still for that read-out and setting: with `CC#CC(=O)Nc1ccc2ncnc(Nc3cccc(Br)c3)c2c1` the figure was 0.66 °C.
Same read-out and setting: the same measure for `Cc1c(C(=O)N2CCOc3ccc(-c4ccc(N)nc4)cc3C2)ccc(S(C)(=O)=O)c1F`: 0.36 °C; for `COc1ccc(-c2ccc3c(N4CCOCC4)nc(N4C[C@@H](C)O[C@@H](C)C4)nc3n2)cc1CO`: 0.48 °C.
With `O=C(Nc1cnn2ccc(N3CCC[C@@H]3c3cc(F)ccc3F)nc12)N1CC[C@H](O)C1` [Larotrectinib (LOXO-101) sulfate], the “thermal shift delta Tm” value was 0.53 °C.
On to `O=C(NCCCNc1nc(Nc2cccc(NC(=O)N3CCCC3)c2)ncc1I)c1cccs1`, for which the “thermal shift delta Tm” value was 3.99 °C.
Same read-out and setting: the same measure for `Nc1cccc(-c2cc3c(Oc4cccc(O)c4)ncnc3[nH]2)c1`: 1.14 °C; for `CC(C)(C)NC(=O)c1cncn1C1CCN(c2ccc(-c3nnc(C(F)(F)F)o3)cn2)CC1`: 0.02 °C.
For `Nc1nc2cc(-c3ccc4ncc(C(=O)N5CCOCC5)n4c3)ccc2o1` [Serabelisib (INK-1117,MLN-1117,TAK-117)], the “thermal shift delta Tm” value stood at 0.04 °C.
On the same count and under the same terms, the same measure for `COCCOc1ccc2c(c1)ncn2-c1ccc2cccc(N3CCC(N)CC3)c2n1`: 1.5 °C.
Still for that read-out and setting: the same measure for `CC(C)CCN1c2nc(Nc3cc(F)c(O)c(F)c3)ncc2N(C)C(=O)C1C` (stereo unspecified): 1.42 °C; for `O=c1cc(-c2cccc3c2Sc2ccccc2S3)oc(N2CCOCC2)c1`: 0.44 °C.
Still for that read-out and setting: with `N=C(N)NC(=N)NCCc1ccccc1` [Phenformin HCl] the figure was 0.48 °C.
As to `CC(C)=CC[C@@H](O)C1=CC(=O)c2c(O)ccc(O)c2C1=O` [Shikonin], the “thermal shift delta Tm” value came out at 0.18 °C.
As for `CCN(CC)CCNC(=O)c1c(C)[nH]c(/C=C2\C(=O)Nc3ccc(F)cc32)c1C` [Sunitinib], the “thermal shift delta Tm” value is 0.86 °C.
Same read-out and setting: the same measure for `Nc1ncnc2c1c(-c1cnc3[nH]ccc3c1)nn2C1CCCC1`: 0.76 °C; for `CC(=O)Nc1cccc(-n2c(=O)n(C3CC3)c(=O)c3c(Nc4ccc(I)cc4F)n(C)c(=O)c(C)c32)c1`: 0.42 °C.
In the case of `O=C(NC[C@H](O)CO)c1ccncc1Nc1ccc(I)cc1F`, the “thermal shift delta Tm” value was 0.65 °C.
`COc1cc2ncnc(Oc3ccc(CC(=O)Nc4cnn(C(C)C)c4)cc3)c2cc1OC`: the “thermal shift delta Tm” value worked out at 0.37 °C.
Take `Nc1cccc(S(=O)(=O)N2CCCN(S(=O)(=O)c3ccc4c(c3)OCCO4)CC2)c1`: the “thermal shift delta Tm” value came out at 0.46 °C.
As for `CCN1CCN(Cc2ccc(C(=O)Nc3ccc(C)c(Oc4ccc5c(c4)CC(=O)N5)c3)cc2C(F)(F)F)CC1`, the “thermal shift delta Tm” value was 0.41 °C.
With `C=CC(=O)Nc1ccc2ncnc(Nc3ccc(OCc4cccc(F)c4)c(Cl)c3)c2c1`, the “thermal shift delta Tm” value worked out at 0.87 °C.
For `Nc1ccc(-c2ccc3ncc4ccc(=O)n(-c5cccc(C(F)(F)F)c5)c4c3c2)cn1` [Torin 2], the “thermal shift delta Tm” value amounted to 0.48 °C.
As for `C[C@@H]1CCN(C(=O)CC#N)C[C@@H]1N(C)c1ncnc2[nH]ccc12`, the “thermal shift delta Tm” value was 0.42 °C and 0.38 °C.
The same measure, in the same setting: the same measure for `CN1CCCN(C(=O)c2cccc(-c3ccc(/C=C4/C(=O)Nc5ccc(Cl)cc54)o3)c2)CC1`: 0.63 °C; for `C[C@@H](Oc1cc(-c2cnn(C3CCNCC3)c2)cnc1N)c1c(Cl)ccc(F)c1Cl`: 0.39 °C.
